Compound activity (PubChem)
This is one part of a sample in which hits are shown more often than they occur.
mHTT-CaM PPI inh: disrupts binding of mutant huntingtin to calmodulin; AID 1671202; AlphaScreen His-mHTT/GST-CaM binding, luminescence; 3.6% of 190,000 active; inhibition, % at 15 µM;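 note: 0% = both proteins with DMSO and 100% = one protein alone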
Pf apPOL block: Pf-apPOL DNA polymerase inhibition. 0.25% of 210,000 active. inhibition, % at 10 µM. Recombinant Pf-apPOL, molecular beacon fluorescence, 1.5 h
Numbers without * were called inactive; nt = not tested or not shown; + = active, no number. Cut-off read from the data, not from the text of the source: active = inhibition above about 50%; inactive = the rest.

SMILES | mHTT-CaM PPI inh | Pf apPOL block
COc1ccc(S(=O)(=O)n2nnc3ccccc32)c(C)c1 | -2.0 | 18.7
O=C(O)c1ccc(Nc2nc(-c3cccnc3)cs2)cc1 | -4.5 | -4.3
CCC1=NN(C(=O)c2ccncc2)C(O)(c2ccc(Br)cc2)C1 (configuration not stated) | 42.0 | -1.9
COc1cc([N+](=O)[O-])ccc1-c1ccc(C(=O)Nc2ccc(N3CCCCC3)cc2)o1 | 50.6* | -5.2
Oc1ccc(-c2[nH]ncc2-c2ccccc2)c(O)c1O | 95.6* | -3.1
CCc1ccccc1NC(=O)c1ccc(F)c(S(=O)(=O)N2CCc3ccccc32)c1 | -13.0 | -3.2
O=C(c1cc(F)ccc1Cl)N1CCc2nc(-c3ccccc3)ncc2C1 | 19.0 | 0.0
O=C1OCCN1C(=O)[C@H]1[C@H](c2ccc([N+](=O)[O-])cc2)C(c2ccc(F)cc2)=NN1c1ccccc1 | 54.2* | -8.4
COc1ccc(N2CCN(c3ncc4c(n3)CCN(Cc3ccccc3OC)C4)CC2)cc1 | 52.5* | -4.6
CCOc1ccccc1C1C2=C(CC(C)(C)CC2=O)Nc2nc(C(F)(F)F)nn21 (configuration not stated) | 3.0 | -5.9
Cc1ccc(NC(=O)C2CCN(c3ccc(Cl)c(Cl)c3)C2=O)cc1 (configuration not stated) | 1.0 | -1.0
CCOc1ccc(CNc2ccc3c(c2)ncn3C(C)(C)C)cc1 | 30.0 | 4.9
Cc1cc(C)cc(S(=O)(=O)N2CCC(c3nc(C(=O)N4CCOCC4)c(C)o3)CC2)c1 | 16.5 | -2.5
c1ccc(CCn2c(-c3ccccc3)csc2=Nc2ccccc2)cc1 | 1.2 | nt
Cc1[nH]nc2c1C(c1cccs1)C(C#N)=C(N)O2 (configuration not stated) | -2.0 | -8.0
O=S1(=O)N=C(N/N=C/c2ccccn2)c2ccccc21 | + | nt
COc1ccc(CC(=O)N2CCc3c(c(C(=O)NCc4ccccc4)nn3C)C2)cc1 | 60.9* | -6.8
CC(C)CCNC(=O)CC1CCN(S(=O)(=O)c2cccs2)CC1 | -0.8 | -0.5
CCOc1cc(/C=C2\C(=O)NN(c3ccc(C)c(C)c3)C2=O)cc(Cl)c1OCC | 63.0* | -2.0
Cc1ccc2nc(NC(=O)c3cc([N+](=O)[O-])ccc3Cl)sc2c1 | -2.0 | -3.4
CCN1CCN(C(=O)c2ccn3c(-c4cccc(Cl)c4)nnc3c2)CC1 | 2.4 | -1.7
CNC(=O)c1cc2c(=O)n3cccc(C)c3nc2n(CCOC)c1=N | -7.0 | 6.0
COc1ccccc1-c1nnc(NC(=O)C2CC(=O)N(c3ccc(F)cc3)C2)o1 (configuration not stated) | 22.1 | 1.5
O=[N+]([O-])c1cc2c(cc1C1N(Cc3ccccc3)CCN1Cc1ccccc1)OCO2 | 60.0* | 3.1
Cc1cc(N2CCOCC2)nc2ccc(NC(=O)/C=C/c3ccccc3Cl)cc12 | 38.0 | -3.0
SMILES | mHTT-CaM PPI inh | Pf apPOL block
Cn1cccc1/C=C1\CCC/C(=C\c2cccn2C)C1=O | 79.0* | -2.6
Cc1cccc(NC(=O)N2CCC(N3CCN(Cc4ccccc4)C3=O)CC2)c1C | 99.9* | -3.6
Cc1ccccc1OCC(=O)N1N=C(c2ccc(Br)cc2)CC1(O)C(F)(F)F (configuration not stated) | 93.0* | 1.1
Cc1cccc(C2c3cccn3CCN2C(=O)CC(=O)NC(C)C)c1 (configuration not stated) | 39.7 | 0.6
COc1cc(C2=NC(=CC=Cc3ccccc3)C(=O)O2)cc(OC)c1OC | nt | -10.2
COc1cc2c(c([N+](=O)[O-])c1)NC(C(C)C)C1CC=CC21 (configuration not stated) | 97.0* | -5.8
NC(CSc1ccc(Cl)cc1)=NS(=O)(=O)c1ccc(Cl)cc1 | nt | -0.1
Ic1ccc(-c2csc(Nc3ccc4c(c3)OCO4)n2)cc1 | 62.0* | -2.9
Cn1ccc2c(N3CCCCCC3)cc3c(c21)C1CCC3C1 (configuration not stated) | 63.1* | -2.8
CC(=O)c1ccc(NC(=O)CN2CCN(Cc3nc(C(C)(C)C)cs3)CC2)cc1 | 7.7 | -1.7
CN(CC(=O)NCc1cccs1)c1nc2ccccc2s1 | -16.2 | -14.2
CCSc1nnc2c(n1)OC(c1cc(OC)c(O)c(OC)c1)Nc1ccccc1-2 (configuration not stated) | -3.0 | 94.6*
Cc1oc(C2CCN(C(=O)c3cc(F)cc(F)c3)CC2)nc1C(=O)N1CCCC1 | 9.9 | 0.3
Cc1ccc(S(=O)(=O)N=C2SCCN2S(=O)(=O)c2ccc(C)cc2)cc1 | 0.0 | -7.7
O=C(Nc1ccc(Br)cc1)c1nc[nH]c1C(=O)O | 80.0* | -2.7
CC(Oc1cccc(Br)c1)C(=O)NCc1ccccc1 (configuration not stated) | -20.9 | -3.8
CC(=NOC(=O)c1ccc(C)cc1)c1csc2ccccc12 | nt | -2.1
COc1ccccc1N=Cc1nc(-c2ccccc2)oc1O | -11.0 | 0.6
COc1ccccc1-c1c(C(F)(F)F)oc2c3c(ccc2c1=O)OCN(CCCO)C3 | -1.9 | -2.9
O=C(CC1CCCC1)NCCc1ccoc1 | 4.4 | -8.6
COc1ccc([N+](=O)[O-])cc1NC(=O)C1CC(=O)NC(=N)S1 (configuration not stated) | 1.0 | 58.7*
COc1ccccc1C=C1Oc2c(ccc3c2CN(Cc2cc(OC)c(OC)c(OC)c2)CO3)C1=O | 54.7* | -18.3
c1cncc(C2Oc3ccccc3C3CC(c4cccs4)=NN32)c1 (configuration not stated) | 25.0 | -36.7
Cc1cc(C(F)(F)F)c(C#N)c(SCC(=O)c2ccc([N+](=O)[O-])cc2)n1 | 21.0 | 3.3
Cc1cccc(NCC(O)Cn2c(C)c(C)c3ccccc32)c1C (configuration not stated) | 93.0* | -6.3
SMILES | mHTT-CaM PPI inh | Pf apPOL block
CC(=O)N1/C(=C/c2ccncc2)C(=O)c2ccccc21 | -4.0 | -7.0
O=C(COc1ccccc1[N+](=O)[O-])Nc1cc(C(=O)O)cc(C(=O)O)c1 | -6.4 | 1.0
COc1ccc(-c2ccc(/C=C/c3cc(C(F)(F)F)[nH]c(=O)n3)o2)c([N+](=O)[O-])c1 | 24.0 | -2.6
CC1C[N+](C)(CC(O)COc2ccc(C(C)(C)CC(C)(C)C)cc2)CC(C)O1 (configuration not stated) | 51.9* | -1.8
Cc1ccc(/C=C2\C(=O)Nc3ccc(Br)cc32)s1 | 34.0 | -1.9
CC(C)CC(=O)NC(c1ccc2c(c1)OCO2)c1ccc2cccnc2c1O (configuration not stated) | 100.0* | -3.6
COc1ccc(OC)c(Nc2nc(-c3cccc([N+](=O)[O-])c3)cs2)c1 | 4.5 | 2.7
O=C1/C(=C/c2ccc([N+](=O)[O-])cc2)C=C(c2ccccc2)N1c1ccccc1 | 4.0 | -4.5
Cc1nc(-c2cnccn2)nc2c1CCC(=O)N2Cc1ccccn1 | 98.9* | -21.6
Cc1nc(C(C)C)nc2c1CCC(=O)N2CC1CCCO1 (configuration not stated) | 2.3 | 1.7
CCc1ccc(C2CC(c3ccccc3OC)n3ncnc3N2)cc1 (configuration not stated) | 1.2 | 3.1
O=c1c2c(nc3cc(-c4ccccc4Cl)[nH]n13)CNCC2 | 9.9 | 16.8
CCCC1CCC2(CCCN2CCOC(=O)Nc2ccccc2)CC1 (configuration not stated) | 2.9 | -2.1
COc1ccc(NC(=O)N2CCc3cn(CC(C)C)c4cccc(c34)C2)cc1OC | 28.8 | -0.8
